Targets with a hit are over-represented here; the source holds about 7,900 in all. About 0.6% of all pairs of compound and target were hits. Values without a mark were called inactive.
How the values were obtained:
Assay in all cases: log2 fold change, soluble protein after heating vs DMSO (PISA); higher = thermal stabilisation; K562 cells, 10 uM, 30 min; active = over 0.2 and 3.5 SD of the protein, either way, in both replicates (recomputed)
[1] = compound: COC1=CC=C(C=C1)CN2C=CC3=C2C=C(C=C3)C(=O)NO
Outline: (§1)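 K562 cells at 2×10^6 cells/mL were exposed to 10 μM compound for 30 min, then aliquots were heated for 3 min across 48°C-58°C, pooled, and extracted in PBS containing 0.5% NP-40 at 4°C. The supernatant after 21,000xg for 90 min was taken as soluble protein and measured by TMTpro 16plex LC-MS/MS with channel sums equalised. Thermal stability is reported relative to control samples, with values from duplicates. Fold changes are given on a log2 scale.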

[2] = compound: CON(C)C(=O)N1N=C(c2cc(F)ccc2F)S[C@@]1(CCCN)c1ccccc1 [filanesib]
Outline: as §1

[3] = compound: CO[C@H]1C[C@@H]2CC[C@@H](C)[C@@](O)(O2)C(=O)C(=O)N2CCCC[C@H]2C(=O)O[C@H]([C@H](C)C[C@@H]2CC[C@H](n3cnnn3)[C@H](OC)C2)CC(=O)[C@H](C)/C=C(\C)[C@@H](O)[C@@H](OC)C(=O)[C@H](C)C[C@H](C)/C=C/C=C/C=C/1C [zotarolimus]
Outline: as §1

[4] = compound: COc1cc(C(=O)O)ccc1NC(=O)[C@@H]1N[C@@H](CC(C)(C)C)[C@](C#N)(c2ccc(Cl)cc2F)[C@H]1c1cccc(Cl)c1F [idasanutlin]
Outline: as §1

[5] = compound: COc1cc(Nc2ncc3c(n2)-c2ccc(Cl)cc2C(c2c(F)cccc2OC)=NC3)ccc1C(=O)O [alisertib]
Outline: as §1

[6] = compound: COc1cc2nc(-c3cc(F)ccc3O)nc(N[C@@H]3CNC[C@H]3C(C)(C)O)c2cc1OC
Outline: as §1

[7] = compound: COc1cc2ncnc(Nc3ccc(F)c(Cl)c3)c2cc1OCCCN1CCOCC1 [gefitinib]
Outline: as §1

[8] = compound: COc1cccc2cc(-c3nc([C@H]4CC[C@H](C(=O)O)CC4)n4ncnc(N)c34)[nH]c12
Outline: as §1

[9] = compound: CS(=O)(=O)CCNCc1ccc(-c2ccc3ncnc(Nc4ccc(OCc5cccc(F)c5)c(Cl)c4)c3c2)o1 [lapatinib]
Outline: as §1

[10] = compound: CS(=O)(=O)N1CCN(Cc2cc3nc(-c4cccc5[nH]ncc45)nc(N4CCOCC4)c3s2)CC1 [pictilisib]
Outline: as §1

[11] = compound: CS(=O)(=O)c1ccc(-c2cnc(N)c(C(=O)Nc3ccccc3)n2)cc1
Outline: as §1

[12] = compound: C[C@@H](Oc1cc(-c2cnn(C3CCNCC3)c2)cnc1N)c1c(Cl)ccc(F)c1Cl [crizotinib]
Outline: as §1

[13] = compound: C[C@@H]1COCCN1C2=NC(=NC(=C2)C3(CC3)S(=O)(=O)C)C4=C5C=CNC5=CC=C4
Outline: as §1

[14] = compound: C[C@H](C1=CC=C(C=C1)C(=O)NC2=C3C=CNC3=NC=C2)N
Outline: as §1

[15] = compound: C[C@H](Nc1ncnc2nc[nH]c12)c1cc2cccc(Cl)c2c(=O)n1-c1ccccc1 [duvelisib]
Outline: as §1

[16] = compound: Cc1cc(Nc2cc(CN3CCOCC3)c3nc(C)c(Cc4ccc(Cl)cc4F)n3n2)n[nH]1 [gandotinib]
Outline: as §1

[17] = compound: Cc1cc(Nc2cc(N3CCN(C)CC3)nc(Sc3ccc(NC(=O)C4CC4)cc3)n2)n[nH]1 [tozasertib]
Outline: as §1

[18] = compound: Cc1cc(SCc2sc(-c3ccc(C(F)(F)F)cc3)nc2C)ccc1OCC(=O)O
Outline: as §1

[19] = compound: Cc1ccc(-n2nc(C(C)(C)C)cc2NC(=O)Nc2ccc(OCCN3CCOCC3)c3ccccc23)cc1 [doramapimod]
Outline: as §1

[20] = compound: Cc1ccc(C(=O)N(CCCN)[C@@H](c2nc3cc(Cl)ccc3c(=O)n2Cc2ccccc2)C(C)C)cc1 [ispinesib]
Outline: as §1

Chain of UniProt O00567 (O00567 whole entry, looked up): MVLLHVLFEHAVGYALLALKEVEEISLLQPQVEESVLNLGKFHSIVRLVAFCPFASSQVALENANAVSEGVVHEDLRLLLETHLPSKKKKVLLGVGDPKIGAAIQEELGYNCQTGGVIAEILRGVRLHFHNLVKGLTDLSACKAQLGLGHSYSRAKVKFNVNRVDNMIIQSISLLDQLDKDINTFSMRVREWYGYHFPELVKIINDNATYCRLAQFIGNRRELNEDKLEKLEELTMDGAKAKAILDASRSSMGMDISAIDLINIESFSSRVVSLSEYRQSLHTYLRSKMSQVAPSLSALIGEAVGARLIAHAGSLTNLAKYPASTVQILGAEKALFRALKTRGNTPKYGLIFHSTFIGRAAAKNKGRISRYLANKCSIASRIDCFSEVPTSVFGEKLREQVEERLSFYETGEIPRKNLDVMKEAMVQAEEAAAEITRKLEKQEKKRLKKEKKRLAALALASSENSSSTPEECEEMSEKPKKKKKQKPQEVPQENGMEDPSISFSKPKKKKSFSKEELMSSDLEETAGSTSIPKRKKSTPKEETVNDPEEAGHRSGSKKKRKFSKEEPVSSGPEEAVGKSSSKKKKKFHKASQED
Chain of UniProt Q8WVJ2 (Q8WVJ2 whole entry, looked up): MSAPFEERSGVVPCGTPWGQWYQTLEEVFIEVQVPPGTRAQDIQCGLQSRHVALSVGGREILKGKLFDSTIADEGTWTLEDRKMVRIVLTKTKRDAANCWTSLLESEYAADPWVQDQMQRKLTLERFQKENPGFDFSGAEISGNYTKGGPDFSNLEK
Chain of UniProt Q12968 (Q12968 whole entry, looked up): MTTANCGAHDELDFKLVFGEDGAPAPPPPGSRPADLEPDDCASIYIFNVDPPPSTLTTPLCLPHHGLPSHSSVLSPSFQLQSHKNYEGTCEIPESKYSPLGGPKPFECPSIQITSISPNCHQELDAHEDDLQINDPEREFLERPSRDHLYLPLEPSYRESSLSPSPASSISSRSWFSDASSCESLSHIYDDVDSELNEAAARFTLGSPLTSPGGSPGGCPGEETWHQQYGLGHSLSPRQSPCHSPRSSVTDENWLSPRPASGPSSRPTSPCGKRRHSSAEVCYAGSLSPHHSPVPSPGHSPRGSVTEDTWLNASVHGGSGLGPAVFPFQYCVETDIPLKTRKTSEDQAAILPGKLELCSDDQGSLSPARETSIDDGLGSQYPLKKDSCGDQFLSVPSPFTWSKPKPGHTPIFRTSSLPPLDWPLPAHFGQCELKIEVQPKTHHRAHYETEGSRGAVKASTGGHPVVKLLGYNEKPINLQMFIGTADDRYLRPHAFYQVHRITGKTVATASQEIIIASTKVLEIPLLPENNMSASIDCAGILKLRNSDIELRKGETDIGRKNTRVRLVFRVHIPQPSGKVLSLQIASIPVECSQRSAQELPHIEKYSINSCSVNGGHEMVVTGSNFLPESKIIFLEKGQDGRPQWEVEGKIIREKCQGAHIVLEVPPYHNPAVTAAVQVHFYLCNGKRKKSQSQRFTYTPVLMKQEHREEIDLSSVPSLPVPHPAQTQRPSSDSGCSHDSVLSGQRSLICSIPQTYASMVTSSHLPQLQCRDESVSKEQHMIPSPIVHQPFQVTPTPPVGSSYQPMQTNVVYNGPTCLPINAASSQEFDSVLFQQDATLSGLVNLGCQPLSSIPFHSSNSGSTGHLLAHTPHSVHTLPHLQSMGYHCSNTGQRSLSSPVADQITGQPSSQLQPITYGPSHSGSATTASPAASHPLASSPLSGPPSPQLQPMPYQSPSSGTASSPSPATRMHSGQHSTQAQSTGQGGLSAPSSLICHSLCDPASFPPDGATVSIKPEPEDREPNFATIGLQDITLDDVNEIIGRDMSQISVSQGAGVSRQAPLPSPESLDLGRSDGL
Chain of UniProt O60934 (O60934 whole entry, looked up): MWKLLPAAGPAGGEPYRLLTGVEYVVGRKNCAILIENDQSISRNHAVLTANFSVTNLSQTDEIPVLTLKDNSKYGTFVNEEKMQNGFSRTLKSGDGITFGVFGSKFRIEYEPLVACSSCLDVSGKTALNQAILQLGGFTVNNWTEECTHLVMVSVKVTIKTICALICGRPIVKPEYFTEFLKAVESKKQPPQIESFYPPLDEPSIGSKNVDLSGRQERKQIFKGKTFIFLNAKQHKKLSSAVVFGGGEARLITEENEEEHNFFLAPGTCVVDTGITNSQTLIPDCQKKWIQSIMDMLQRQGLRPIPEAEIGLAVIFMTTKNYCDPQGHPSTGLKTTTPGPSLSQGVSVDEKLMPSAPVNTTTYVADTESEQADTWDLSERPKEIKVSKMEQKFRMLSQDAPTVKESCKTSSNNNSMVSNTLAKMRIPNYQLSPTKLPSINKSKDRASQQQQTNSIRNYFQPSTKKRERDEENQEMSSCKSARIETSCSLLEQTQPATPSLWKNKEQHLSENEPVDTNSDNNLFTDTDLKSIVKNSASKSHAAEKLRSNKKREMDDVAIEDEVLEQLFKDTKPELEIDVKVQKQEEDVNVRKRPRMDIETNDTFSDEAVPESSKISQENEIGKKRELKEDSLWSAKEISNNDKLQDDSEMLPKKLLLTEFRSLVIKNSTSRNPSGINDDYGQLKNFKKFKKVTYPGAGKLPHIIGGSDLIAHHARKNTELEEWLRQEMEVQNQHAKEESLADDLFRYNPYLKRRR
Chain of UniProt Q8TEM1 (Q8TEM1 whole entry, looked up): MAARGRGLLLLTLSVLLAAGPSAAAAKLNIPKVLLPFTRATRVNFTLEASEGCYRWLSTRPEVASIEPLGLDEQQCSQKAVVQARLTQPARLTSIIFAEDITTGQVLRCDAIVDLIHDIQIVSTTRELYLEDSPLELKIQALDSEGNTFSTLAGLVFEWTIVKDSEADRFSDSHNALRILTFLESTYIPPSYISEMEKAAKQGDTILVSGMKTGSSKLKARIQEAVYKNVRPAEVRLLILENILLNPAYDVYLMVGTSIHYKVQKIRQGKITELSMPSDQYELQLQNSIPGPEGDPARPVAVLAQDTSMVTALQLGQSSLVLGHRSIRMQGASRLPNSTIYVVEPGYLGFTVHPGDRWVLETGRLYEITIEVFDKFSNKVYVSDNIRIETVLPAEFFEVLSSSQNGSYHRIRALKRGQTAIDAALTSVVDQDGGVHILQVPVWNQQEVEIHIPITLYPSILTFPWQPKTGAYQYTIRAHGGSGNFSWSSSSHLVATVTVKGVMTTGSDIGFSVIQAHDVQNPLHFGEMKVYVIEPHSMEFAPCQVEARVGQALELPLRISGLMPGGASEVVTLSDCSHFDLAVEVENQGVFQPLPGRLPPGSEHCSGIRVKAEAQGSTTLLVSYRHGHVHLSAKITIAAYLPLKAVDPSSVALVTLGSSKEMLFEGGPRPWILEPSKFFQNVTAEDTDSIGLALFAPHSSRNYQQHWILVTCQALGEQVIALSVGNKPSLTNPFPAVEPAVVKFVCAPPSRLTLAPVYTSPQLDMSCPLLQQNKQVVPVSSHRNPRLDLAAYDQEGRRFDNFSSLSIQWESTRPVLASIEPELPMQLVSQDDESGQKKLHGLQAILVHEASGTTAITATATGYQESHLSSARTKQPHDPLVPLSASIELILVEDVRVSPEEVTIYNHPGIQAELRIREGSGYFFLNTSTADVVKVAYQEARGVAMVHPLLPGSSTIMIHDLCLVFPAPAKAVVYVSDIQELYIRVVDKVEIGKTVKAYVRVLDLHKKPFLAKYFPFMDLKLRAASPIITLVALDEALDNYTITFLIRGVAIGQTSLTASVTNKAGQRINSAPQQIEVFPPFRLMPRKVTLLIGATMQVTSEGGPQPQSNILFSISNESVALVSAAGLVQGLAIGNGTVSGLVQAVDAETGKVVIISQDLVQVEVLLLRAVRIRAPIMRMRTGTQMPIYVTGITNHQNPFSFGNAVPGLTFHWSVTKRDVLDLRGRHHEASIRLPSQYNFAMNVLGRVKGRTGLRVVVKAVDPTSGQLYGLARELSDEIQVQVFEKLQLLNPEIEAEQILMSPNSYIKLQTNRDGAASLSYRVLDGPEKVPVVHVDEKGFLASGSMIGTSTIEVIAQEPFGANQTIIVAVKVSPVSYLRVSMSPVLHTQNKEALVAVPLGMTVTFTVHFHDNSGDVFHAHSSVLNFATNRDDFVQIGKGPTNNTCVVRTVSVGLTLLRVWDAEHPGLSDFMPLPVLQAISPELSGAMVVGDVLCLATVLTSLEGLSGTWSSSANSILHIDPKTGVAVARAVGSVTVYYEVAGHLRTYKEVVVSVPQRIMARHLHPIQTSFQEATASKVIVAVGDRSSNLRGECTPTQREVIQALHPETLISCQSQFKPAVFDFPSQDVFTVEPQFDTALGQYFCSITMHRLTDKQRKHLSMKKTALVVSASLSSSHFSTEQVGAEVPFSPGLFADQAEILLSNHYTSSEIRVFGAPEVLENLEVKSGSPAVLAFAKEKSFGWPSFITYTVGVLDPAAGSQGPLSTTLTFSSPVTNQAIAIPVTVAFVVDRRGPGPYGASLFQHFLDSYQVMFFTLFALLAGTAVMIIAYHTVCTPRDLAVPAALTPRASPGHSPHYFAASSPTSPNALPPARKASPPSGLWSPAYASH
Chain of UniProt Q96BN8 (Q96BN8 whole entry, looked up): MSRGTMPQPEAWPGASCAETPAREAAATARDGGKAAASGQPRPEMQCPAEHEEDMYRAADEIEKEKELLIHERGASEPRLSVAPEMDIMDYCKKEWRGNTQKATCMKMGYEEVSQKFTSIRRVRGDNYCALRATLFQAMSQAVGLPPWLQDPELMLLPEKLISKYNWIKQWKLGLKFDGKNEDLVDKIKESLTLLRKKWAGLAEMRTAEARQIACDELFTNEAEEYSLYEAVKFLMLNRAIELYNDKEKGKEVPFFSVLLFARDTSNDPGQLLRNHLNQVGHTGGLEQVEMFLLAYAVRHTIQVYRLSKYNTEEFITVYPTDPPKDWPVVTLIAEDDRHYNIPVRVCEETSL
Chain of UniProt Q9H081 (Q9H081 whole entry, looked up): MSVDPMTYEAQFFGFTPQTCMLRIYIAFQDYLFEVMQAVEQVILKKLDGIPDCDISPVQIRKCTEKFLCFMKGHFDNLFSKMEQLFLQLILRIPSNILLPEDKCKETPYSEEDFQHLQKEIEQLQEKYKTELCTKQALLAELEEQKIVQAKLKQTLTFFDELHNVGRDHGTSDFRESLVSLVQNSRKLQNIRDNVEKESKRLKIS

Target | log2 fold change [1] | log2 fold change [2] | log2 fold change [3] | log2 fold change [4] | log2 fold change [5] | log2 fold change [6] | log2 fold change [7] | log2 fold change [8] | log2 fold change [9] | log2 fold change [10] | log2 fold change [11] | log2 fold change [12] | log2 fold change [13] | log2 fold change [14] | log2 fold change [15] | log2 fold change [16] | log2 fold change [17] | log2 fold change [18] | log2 fold change [19] | log2 fold change [20]
MORF4L2 (UniProt Q15014) | -0.149 | 0.146 | -0.044 | 0.045 | -0.066 | -0.085 | -0.048 | -0.074 | 0.03 | -0.063 | -0.085 | 0.013 | -0.275 (active) | 0.053 | -0.201 | 0.085 | -0.007 | -0.012 | 0.035 | 0.011
NDUFS7 (UniProt O75251) | -0.009 | -0.108 | -0.036 | -0.112 | 0.039 | -0.106 | -0.029 | 0.057 | 0.015 | 0.047 | 0.013 | -0.109 | 0.029 | -0.019 | 0.053 | -0.108 | -0.046 | 0.013 | -0.02 | -0.114
NUDCD2 (UniProt Q8WVJ2) | 0.072 | -0.016 | 0.065 | 0.075 | -0.011 | 0.117 | 0.083 | -0.018 | -0.038 | 0.014 | 0.049 | -0.02 | 0.1 | -0.077 | 0.004 | -0.042 | 0.149 | 0.073 | -0.049 | -0.12
OXR1 (UniProt Q8N573) | -0.018 | -0.078 | 0.009 | -0.014 | -0.059 | 0.034 | 0.003 | 0.018 | 0.011 | 0.164 | 0.02 | -0.074 | 0.014 | -0.048 | 0.063 | 0 | 0.021 | -0.011 | 0.001 | -0.095
NUP210 (UniProt Q8TEM1) | -0.099 | -0.08 | 0.002 | 0.019 | -0.045 | -0.319 (active) | -0.053 | 0.045 | -0.089 | -0.114 | -0.039 | -0.235 (active) | 0.005 | -0.006 | -0.002 | -0.083 | -0.054 | 0.047 | 0.002 | -0.351 (active)
OTULIN (UniProt Q96BN8) | 0.022 | -0.044 | -0.024 | -0.005 | 0.086 | 0.014 | 0 | -0.045 | 0.048 | 0.023 | -0.099 | -0.079 | 0.04 | 0.036 | -0.027 | -0.088 | 0.098 | 0.073 | -0.095 | -0.208
MRPS33 (UniProt Q9Y291) | -0.033 | 0.002 | 0.043 | -0.167 | -0.052 | -0.057 | 0 | 0.008 | 0.036 | -0.1 | 0.041 | 0.005 | 0.005 | 0.168 | -0.034 | -0.034 | 0.02 | 0.121 | 0.034 | -0.485 (active)
NFATC3 (UniProt Q12968) | 0.039 | 0.056 | -0.109 | -0.009 | 0.006 | -0.109 | 0.048 | -0.002 | 0.015 | 0.086 | -0.06 | -0.179 | 0.014 | -0.04 | -0.012 | -0.161 | -0.039 | 0.091 | 0.066 | 0.256
NDUFS8 (UniProt O00217) | -0.07 | -0.122 | -0.003 | -0.147 | -0.15 | -0.069 | -0.028 | 0.081 | 0.01 | 0.018 | 0.021 | -0.182 | 0.143 | -0.027 | 0.055 | -0.168 | -0.011 | 0.021 | -0.043 | -0.158
MPP1 (UniProt Q00013) | 0.024 | -0.041 | -0.027 | 0.069 | 0.032 | 0.016 | 0.114 | -0.074 | 0.032 | 0.096 | 0.064 | -0.092 | 0.05 | 0.001 | 0.007 | -0.073 | -0.022 | 0.061 | 0.023 | -0.108
MIS12 (UniProt Q9H081) | 0.079 | 0.004 | 0.077 | -0.011 | 0.06 | 0.035 | 0.026 | 0.032 | -0.048 | -0.005 | 0.016 | -0.064 | -0.03 | -0.099 | 0.037 | -0.012 | 0.153 | 0.009 | -0.019 | -0.034
NBN (UniProt O60934) | -0.039 | -0.007 | 0.039 | -0.053 | 0.057 | 0.028 | 0.03 | -0.019 | 0.008 | -0.035 | 0.02 | 0.009 | 0.038 | -0.063 | 0.105 | -0.069 | 0.028 | 0.116 | -0.004 | 0.008
MRPS15 (UniProt P82914) | 0.041 | 0.145 | 0.095 | -0.265 | -0.024 | 0.016 | -0.054 | 0.024 | 0.08 | -0.13 | 0.09 | -0.092 | 0.022 | 0.072 | -0.011 | -0.053 | -0.046 | 0.067 | 0.042 | -0.318 (active)
NSUN2 (UniProt Q08J23) | -0.153 | -0.002 | -0.046 | 0.021 | -0.022 | -0.235 | 0.015 | -0.003 | 0.035 | -0.088 | -0.107 | -0.034 | 0.031 | 0.008 | -0.077 | -0.151 | 0.065 | 0.053 | 0.067 | -0.098
MRPS27 isoform 2 (UniProt Q92552) | 0.062 | 0.029 | 0.068 | -0.124 | -0.05 | -0.024 | 0.016 | -0.014 | 0.036 | -0.038 | -0.017 | -0.062 | 0.005 | 0.097 | 0.029 | 0.094 | 0.002 | 0.096 | 0.013 | -0.304 (active)
NOP56 (UniProt O00567) | -0.083 | 0.605 (active) | 0.136 | 0.345 | 0.007 | 0.045 | -0.046 | -0.078 | 0.098 | 0.013 | -0.101 | -0.103 | -0.338 | 0.285 | -0.022 | 0.064 | -0.043 | 0 | 0.178 | 0.162

Reference: the supplement of paper PMC10849652
